Measurements as given in PubChem BioAssay (NCATS).
Results filed as inconclusive are left out. Unmarked numbers belong to inactive results. Calls of active or inactive are those of the source. Calls come from the whole dose curve; as a rule, active = well fitted inhibition curve with a large enough effect; inconclusive = small, poorly fitted or top-dose-only effect; inactive = flat fitted curve, though single readings scatter.

target: Dual specificity protein kinase CLK4 (Homo sapiens) (UniProt Q9HAZ1); assay: qHTS Assay for Inhibitors of CDC-like Kinase 4 (ADP-FP Assay) (AID 1795); details: Transcreener ADP fluorescence polarization; series mostly up to 50 µM; activity change, negative = inhibition: at the top concentration; note: nearly all actives have a fitted effect of over 60% in size;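 for activity change, negative = inhibition: recombinant human CLK4 phosphorylating RS repeat peptide at 1 µM ATP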
Sequence (Q9HAZ1 whole entry, looked up): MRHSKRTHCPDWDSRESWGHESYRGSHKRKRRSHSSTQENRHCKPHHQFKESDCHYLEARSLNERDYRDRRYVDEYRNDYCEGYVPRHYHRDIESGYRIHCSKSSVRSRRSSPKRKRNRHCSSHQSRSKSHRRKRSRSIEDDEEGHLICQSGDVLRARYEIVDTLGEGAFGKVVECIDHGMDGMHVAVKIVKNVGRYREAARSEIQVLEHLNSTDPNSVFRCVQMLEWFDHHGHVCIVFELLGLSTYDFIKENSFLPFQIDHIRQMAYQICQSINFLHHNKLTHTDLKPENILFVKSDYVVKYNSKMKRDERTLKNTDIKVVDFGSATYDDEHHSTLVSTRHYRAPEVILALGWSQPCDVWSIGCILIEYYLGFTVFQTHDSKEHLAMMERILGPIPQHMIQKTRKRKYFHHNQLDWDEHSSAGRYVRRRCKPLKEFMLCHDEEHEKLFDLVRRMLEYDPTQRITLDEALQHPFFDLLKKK
Outline: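 Clk4 6.25 nM; RS peptide 100 uM; ATP 1 uM; 25 mM Tris pH 7.5, 10 mM MgCl2; 1 h reaction. ADP detected via antibody/orange tracer FP displacement; TG003 positive control.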
% is set by controls: 0 for no effect and ±100 for the full control effect; potency is the fitted concentration of half-maximal effect.

SMILES	activity change, negative = inhibition [%]	Potency
Cc1cnc(CNc2cc(-c3cccnc3)ncn2)cn1	-13.2	–
CCNc1ncc2nc(-c3ccc(OC)cc3)c(=O)n(CCc3ccccc3)c2n1	6.05	–
Cc1noc(C)c1-c1cncnc1-n1ccnc1	7.1	–
CCNc1ncc2nc(-c3ccc(Cl)cc3)c(=O)n(Cc3cccc(OC)c3)c2n1	4.59	–
COc1cccc(Nc2ncc3ncc(=O)n(C[C@H]4CCCO4)c3n2)c1	–	0.794 µM (active)
O=c1c(-c2cccc(Cl)c2)nc2cncnc2n1-c1ccccc1	4.21	–
CN(Cc1ccco1)c1ncncc1-c1ccccc1C(F)(F)F	8.81	–
COc1cccc(Cn2c(=O)c(-c3cccs3)nc3cnc(OC)nc32)c1	5.98	–
O=c1c(-c2ccc(Cl)cc2)nc2cnc(N3CCOCC3)nc2n1Cc1ccc(F)cc1	7.58	–
COCCNc1ncnc2ccc(-c3c(C)noc3C)cc12	–	1.41 µM (active)
COc1cccc(Cn2c(=O)c(-c3cccs3)nc3cnc(N4CCNCC4)nc32)c1	5.82	–
N#CCCn1c(=O)c(-c2cc(F)cc(F)c2)nc2cnc(Nc3ccccc3)nc21	6.43	–
Cc1ccccc1-c1ccc2ncnc(NCc3cccnc3)c2c1	–	11.2 µM (active)
CCNc1ncc2nc(CCc3ccccc3)c(=O)n(C[C@H]3CCCO3)c2n1	9.95	–
COc1cccc(Cn2c(=O)c(-c3cccc(C#N)c3)nc3cnc(N4CCOCC4)nc32)c1	7.18	–
COc1ccc(CNc2nc(-c3cccc(C#N)c3)nc3ccccc23)c(OC)c1	1.15	–
CN(C)C(=O)c1ccc(-c2cncnc2Nc2ccc(F)cc2)cc1	-24.6	–
